8 compounds from PubChem BioAssay can be followed below.

Experiment [1] is described as follows: stimulators of nuclear beta-catenin in C2C12, primary screen, imaging, WNT3A-conditioned medium, mouse C2C12, NPC library (AID 1117326; in the data active means nuclear beta-catenin stimulation mostly above about 4.2%, no sharp cut-off; inactive means mostly below about 10%; further: reference of the scale not given here). The following applies: stronger effect = higher value.
Experiment [2] can be described thus: stimulators of insulin release from INS-1E, primary screen, cell-based, 5 mM glucose, NPC library (AID 1117329;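 active means compound raises insulin release from rat beta cells at 5 mM glucose, no numeric limit stated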; further: reference of the scale not given here). The following applies: rat INS-1E insulin secretion, at 10 µM, stronger effect = higher value.
The nature of experiment [3]: growth inhibition of GSK3B-pretreated HCT116 cells – cell-based, CellTiter-Glo, 0.2 to 20 µM (AID 1117336;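 active means compounds lowering colon cancer cell viability after pretreatment blocking the GSK3B kinase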). The following applies: HCT116 viability after GSK3B inhibitor, at 20 µM, stronger effect = higher value. For orientation: Cellular ATP, detected with luciferase, serves as a proxy for viable cell number.
A short description of experiment [4]: inhibition of endothelial tube formation, primary screen, imaging, VEGF stimulated, CD31 staining, tube area, NPC library (AID 1117340;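 active means compound that reduces growth-factor-driven endothelial tube area in a mixed cell culture, no cutoff stated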). The following applies: VEGF-stimulated ADSC/ECFC co-culture, at 10 µM, stronger effect = higher value.
Experiment [5] can be described thus: glucagon-like peptide 1 release enhancers, primary assay, NCI-H716 cell line, NPC library (AID 1117341;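 active means compound raises GLP1 secretion from the human gut endocrine cells, with no numeric limit stated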; further: reference of the scale not given here). The following applies: NCI-H716 cells, at 10 µM, stronger effect = higher value.
Experiment [6] in a line: HCT116 colon cancer cell growth inhibition, primary screen, CellTiter-Glo luminescence, NPC library (AID 1117342). The following applies: at 20 µM (top of the series).
Experiment [7] can be described thus: CellTiter-Glo luminescent readout of SW480 viability loss, NPC library primary (AID 1117343;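 active means compounds that lower viability of the colon cancer cells in the luminescence readout, with no numeric limit stated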). The conditions noted are these: CellTiter-Glo luminescence; at 20 µM (top of the series).
The nature of experiment [8]: decreased DLD-1 cellular survival, CellTiter-Glo luminescent readout, NPC compound collection, primary HTS (AID 1117346;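 active means compounds that lower survival of DLD-1 colon cancer cells in the luminescence readout, no cutoff given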). The following applies: DLD-1 viability, CellTiter-Glo luminescence; at 20 µM (top of the series).

The structures appear in SMILES notation. Active and inactive are the calls of the source.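 How the source made its calls, unless noted: active means compounds that lower survival of HCT116 colon cancer cells in the luminescence readout, no numeric limit stated; inactive means the rest.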

Consider `C[C@H]1NCc2cc(-c3ccc4c(=O)c(C(=O)O)cn(C5CC5)c4c3OC(F)F)ccc21`, for which the nuclear beta-catenin stimulation in experiment [1] (at 10 µM) is 4.5% (inactive); in experiment [1] (stimulation, at 2 µM), 1.3%. For the same compound, the insulin secretion stimulation in experiment [2] was 0.3% (inactive). In addition, the viability decrease in experiment [3] is 2.4% (inactive). Also, the tube area decrease in experiment [4] was 9.5% (inactive). The GLP1 secretion stimulation in experiment [5] is -0.7% (inactive). The inhibition of viability in experiment [6] is 20.1% (inactive). Moreover, the viability decrease (inhibition) in experiment [7] is -3.4% (inactive); in experiment [8], 2.9% (inactive).
For `O=C(Cn1ccnc1[N+](=O)[O-])NCc1ccccc1`, the nuclear beta-catenin stimulation was -0.6% (inactive) in experiment [1] (at 10 µM) and 0.4% in experiment [1] (stimulation, at 2 µM). In addition, the insulin secretion stimulation in experiment [2] was -1.9% (inactive). Further, the viability decrease in experiment [3] was -22.5% (inactive). Besides, the tube area decrease in experiment [4] is -8.5% (inactive). For the same compound, the GLP1 secretion stimulation in experiment [5] was -4.4% (inactive). Further, in experiment [6], the inhibition of viability is 1.8% (inactive). Also, the viability decrease (inhibition) in experiment [7] is 7.9% (inactive); in experiment [8] it was 1% (inactive).
Turning to `CC(C)OP(=O)(CP(=O)(OC(C)C)OC(C)C)OC(C)C`, the nuclear beta-catenin stimulation in experiment [1] (at 10 µM) is -0.3% (inactive); in experiment [1] (stimulation, at 2 µM), 1.5%. Further, the insulin secretion stimulation in experiment [2] was 0.8% (inactive). For the same compound, the viability decrease in experiment [3] was -8.5% (inactive). For the same compound, the tube area decrease in experiment [4] is 11.4% (inactive). Besides, in experiment [5], the GLP1 secretion stimulation was -0.8% (inactive). In experiment [6], the inhibition of viability is 1.5% (inactive). Moreover, the viability decrease (inhibition) in experiment [7] was -11.1% (inactive); in experiment [8] it was 10.4% (inactive).
For the compound `CCCCCCCCCCCCCC[N+](C)(C)C`, the nuclear beta-catenin stimulation in experiment [1] (at 10 µM) is 61.2% (active); in experiment [1] (stimulation, at 2 µM) it was 7.5%. The insulin secretion stimulation in experiment [2] was -0.2% (inactive). In addition, the viability decrease in experiment [3] was 101% (active). Further, in experiment [4], the tube area decrease is 110% (active). For the same compound, the GLP1 secretion stimulation in experiment [5] is 29.7% (active). Also, in experiment [6], the inhibition of viability was 101% (active). In addition, the viability decrease (inhibition) in experiment [7] was 122% (active); in experiment [8], 103% (active).
Take `CN1N=C(C(N)=O)CCC1=O`: the nuclear beta-catenin stimulation is 1.1% (inactive) in experiment [1] (at 10 µM) and 1.9% in experiment [1] (stimulation, at 2 µM). The insulin secretion stimulation in experiment [2] was 1.05% (inactive). Moreover, the viability decrease in experiment [3] was 3.8% (inactive). The tube area decrease in experiment [4] was 1.5% (inactive). Moreover, the GLP1 secretion stimulation in experiment [5] was 2.5% (inactive). For the same compound, the inhibition of viability in experiment [6] is 15.3% (inactive). In addition, the viability decrease (inhibition) in experiment [7] was -11.3% (inactive); in experiment [8], 10.1% (inactive).
Regarding `N#C[C@H]1C[C@H]2C[C@@H]2N1C(=O)[C@@H](N)C12CC3CC(CC(O)(C3)C1)C2`, the nuclear beta-catenin stimulation in experiment [1] (at 10 µM) is 0.4% (inactive); in experiment [1] (stimulation, at 2 µM) it was 1.1%. For the same compound, the insulin secretion stimulation in experiment [2] is -2% (inactive). The viability decrease in experiment [3] was -4.75% (inactive). For the same compound, the tube area decrease in experiment [4] was 2.7% (inactive). Also, the GLP1 secretion stimulation in experiment [5] is 1.4% (inactive). The inhibition of viability in experiment [6] is -5.3% (inactive). The viability decrease (inhibition) in experiment [7] was 9.8% (inactive); in experiment [8], 6.25% (inactive).
Take `Nc1ccc(C(=O)OCC(O)CO)cc1` (configuration not stated): the nuclear beta-catenin stimulation in experiment [1] (at 10 µM) was 3.1% (inactive); in experiment [1] (stimulation, at 2 µM), 3.7%. Moreover, the insulin secretion stimulation in experiment [2] was 0.6% (inactive). In addition, the viability decrease in experiment [3] is 0.9% (inactive). Further, the tube area decrease in experiment [4] was -15.4% (inactive). Further, the GLP1 secretion stimulation in experiment [5] was -0.9% (inactive). Further, in experiment [6], the inhibition of viability is 6.7% (inactive). Further, the viability decrease (inhibition) in experiment [7] was -16.3% (inactive); in experiment [8], -3.4% (inactive).
As for `Cc1ncc(CO)c(C=O)c1O`, the nuclear beta-catenin stimulation in experiment [1] (at 10 µM) was -0.2% (inactive); in experiment [1] (stimulation, at 2 µM) it was 0.6%. The insulin secretion stimulation in experiment [2] was 2.8% (inactive). The viability decrease in experiment [3] was -8.9% (inactive). In addition, in experiment [4], the tube area decrease is -6.1% (inactive). In addition, the GLP1 secretion stimulation in experiment [5] is -2.6% (inactive). In addition, in experiment [6], the inhibition of viability is 13.3% (inactive). In addition, the viability decrease (inhibition) in experiment [7] is 24.3% (inactive); in experiment [8] it was -1.4% (inactive).
